Assay outcomes (PubChem BioAssay)
In the library only some 5.7% were active in any assay of this set; here they are far more common.
D3 antag: D3 dopamine receptor (human) antagonism. 360,000 tested, 2.5% active. D3R cells, DiscoveRx beta-arrestin luminescence, antagonist mode; hits give low values. max response, negative = inhibition, %. P35462; in the data active = max response below about -50%; inconclusive = no clear call, values can overlap the other calls
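Cells plated overnight at 1500 cells/well, then exposed to library compounds with dopamine controls for 90 minutes at 37 degrees C. DiscoveRx reagent added for 30–60 minutes at room temperature; luminescence read, quantitative HTS format.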
D3 ag: activates the human D3 dopamine receptor; P35462; D3R DiscoveRx beta-arrestin cells, luminescence, 90 min; max activation, %; 410,000 tested, 0.58% active; AID 652048; in the data active = max activation above about 30%
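Agonist-mode cell screen: cells plated at 1500/well and incubated overnight at 37 °C, then exposed to library compounds for 90 min at 37 °C. Detection reagent was added for 30–60 min at room temperature, and luminescence was read.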
HEK293 tox: cytotoxicity in counter-screen for GLP-1R inverse agonists | HEK293 cAMP-luciferase reporter cells, luminescence, 24 h | Potency, µM (doses to about 38.3 µM), most hits filed as inhibitors | 410,000 tested, 0.13% active;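 also: loss of luciferase light is scored as toxicity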
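A 23 nL compound transfer followed 12 hours of cell culture at 37 deg C; exposure then lasted 24 hr. Luciferase assay detection reagent was dispensed and plates read for luminescence after a 12 min room-temperature wait.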
ClpP mod: qHTS Assay for Activators of ClpP. 340,000 tested, 1.9% active. purified B. subtilis ClpP, FRET peptide cleavage, 20 min. Potency, µM (titrated, usually from 57.5 µM); active = well fitted falling curve with a large enough effect; inconclusive = small, poorly fitted or top-dose-only effect; inactive = no such curve, though single readings can be large or run the other way; also: the source files actives as falling curves though it sought activators and does not explain the sign; nearly all actives have a fitted effect of over 65% in size
Target sequence (P80244 whole entry, looked up): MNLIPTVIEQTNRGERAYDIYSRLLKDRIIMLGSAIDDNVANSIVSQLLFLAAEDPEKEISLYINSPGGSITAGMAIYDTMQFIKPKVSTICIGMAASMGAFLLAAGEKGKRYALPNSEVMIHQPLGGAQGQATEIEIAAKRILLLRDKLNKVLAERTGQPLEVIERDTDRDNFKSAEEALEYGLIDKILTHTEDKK
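ClpP 10 microg/mL final, pH 8 Tris/KCl buffer with BSA, glycerol, Tween-20; compound pinned in; FRET-FV substrate; RT 20 min; Ex320/Em430; ΔFRET vs ADEP 5.8 microM, DMSO, no enzyme.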
GLP-1R inv ag: GLP-1 receptor (human) inverse agonism; 410,000 tested, 1.6% active; AID 624417; P43220; HEK293 GLP-1R CRE-luciferase, luminescence, 24 h; GLP-1R form is constitutively active; Potency, µM (doses to about 38.3 µM), most hits filed as inhibitors; also: nearly all actives have a fitted effect of over 55% in size
Target sequence (P43220 whole entry, looked up): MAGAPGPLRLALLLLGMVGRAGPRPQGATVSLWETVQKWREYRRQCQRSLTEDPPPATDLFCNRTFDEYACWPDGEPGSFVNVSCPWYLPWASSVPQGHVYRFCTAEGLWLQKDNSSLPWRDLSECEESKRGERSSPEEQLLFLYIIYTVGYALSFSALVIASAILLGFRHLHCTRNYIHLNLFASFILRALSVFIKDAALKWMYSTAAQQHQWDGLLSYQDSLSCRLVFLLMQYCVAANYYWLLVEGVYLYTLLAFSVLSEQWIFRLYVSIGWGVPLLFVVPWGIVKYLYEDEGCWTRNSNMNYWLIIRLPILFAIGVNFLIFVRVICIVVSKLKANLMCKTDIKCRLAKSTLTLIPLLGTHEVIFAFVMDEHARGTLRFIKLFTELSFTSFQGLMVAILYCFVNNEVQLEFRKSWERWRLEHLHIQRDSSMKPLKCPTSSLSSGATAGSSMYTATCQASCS
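Stable HEK293 clone (constitutively active GLP-1R + cAMP-response luciferase); 200 cells/uL plated, 12 h pre-culture, compound 24 hr, 37 deg C/5% CO2; detection reagent 12 min RT; luminescence.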
GLP1R ag: agonists of human GLP-1 receptor; P43220; HEK293 GLP-1R CRE-luciferase, luminescence, 4-6 h; cells express a hypersensitive GLP-1R form; Potency, µM (highest dose often 45.6 µM), actives largely listed as activators; 380,000 tested, 0.007% active
Hits are given with their value. Unless noted, calls follow the shape of the dose curve; as a rule, active = well fitted curve in the direction sought with a large enough effect; inconclusive = small, poorly fitted or top-dose-only effect, or another doubt; inactive = no such curve, though single readings can be large; an effect the other way counts as inactive or inconclusive.

What do the screens show for `COC(=O)CCCn1cc(CN2CC(N3CCN(C4CCN(C)CC4)CC3)CS2(=O)=O)nn1` (configuration not stated)?
D3 antag: inactive; D3 ag: inactive; HEK293 tox: inactive; ClpP mod: inactive; GLP-1R inv ag: inactive; GLP1R ag: inactive

Results for Cc1cc(C)c2nc(N(CCCN(C)C)C(=O)c3ccc4c(c3)CCCC4)sc2c1 ?
D3 antag: inactive; D3 ag: inactive; HEK293 tox: inconclusive; ClpP mod: inactive; GLP-1R inv ag: 4.5µM; GLP1R ag: inactive

How did CCC(=O)Nc1nonc1-c1nc2ccccc2n1N(C(=O)CC)C(=O)CC do in these assays?
D3 antag: inactive; D3 ag: inactive; HEK293 tox: inactive; ClpP mod: 28µM; GLP-1R inv ag: inconclusive; GLP1R ag: inactive

What do the screens show for `O=C1Nc2ccc([N+](=O)[O-])cc2OC1CCN1CCOCC1` (configuration not stated)?
D3 antag: inactive; D3 ag: inactive; HEK293 tox: inactive; GLP-1R inv ag: inactive; GLP1R ag: inactive

What do the screens show for `Clc1ccc(OCCCCSc2ncccn2)cc1`?
D3 antag: inactive; D3 ag: inactive; HEK293 tox: inactive; ClpP mod: inactive; GLP-1R inv ag: inconclusive; GLP1R ag: inactive

Results for CCOc1ccccc1CNC(=O)CCc1c(C)nn(-c2ccc(N3CCCCC3)nn2)c1C ?
D3 ag: inactive; HEK293 tox: inactive; ClpP mod: inactive; GLP-1R inv ag: inactive

How did CN(C)c1cccc(-c2cc(Nc3ccc(C(C)(C)C)cc3)ncn2)c1 do in these assays?
D3 antag: -55; D3 ag: inactive; HEK293 tox: inactive; ClpP mod: inconclusive; GLP-1R inv ag: inconclusive; GLP1R ag: inactive

How did O=C(CN1CCN(Cc2ccccc2)CC1)N1CCCc2ccccc21 do in these assays?
D3 antag: -51; D3 ag: inactive; HEK293 tox: inactive; ClpP mod: inactive; GLP-1R inv ag: inactive; GLP1R ag: inactive

Results for O=C(NCCc1ccc(Cl)cc1)C1COc2ccccc2C1 (configuration not stated) ?
D3 ag: inactive; HEK293 tox: inactive; ClpP mod: inactive; GLP-1R inv ag: inconclusive

What do the screens show for `COC/C=C/C1=CC2=CC(=O)C(C)(OC(=O)c3cnc4ccccc4n3)C(=O)C2=CN1Cc1ccc(OC)cc1` (configuration not stated)?
D3 antag: inactive; D3 ag: inactive; HEK293 tox: inactive; ClpP mod: inactive; GLP-1R inv ag: inactive; GLP1R ag: inactive

How did Cc1cccc(N(CC(=O)Nc2ccccc2C(F)(F)F)S(=O)(=O)c2ccccc2)c1C do in these assays?
D3 ag: inactive; HEK293 tox: inactive; ClpP mod: inactive; GLP-1R inv ag: 11.2µM; GLP1R ag: inactive

How did COc1cc2ncnc(NCc3ccccc3C)c2cc1OC do in these assays?
D3 antag: inactive; D3 ag: inactive; HEK293 tox: inactive; ClpP mod: inactive; GLP-1R inv ag: inactive; GLP1R ag: inactive

What do the screens show for `Cc1cccc(N2CCN(C(=O)c3ccc(CS(=O)Cc4ccc(Cl)cc4)o3)CC2)c1C` (configuration not stated)?
D3 antag: inactive; D3 ag: inactive; HEK293 tox: inactive; ClpP mod: inactive; GLP-1R inv ag: 10µM; GLP1R ag: inactive

What do the screens show for `CCCCN1CC(=O)N2[C@H]3c4cc(OC)ccc4OC[C@@H]3[C@H](C(=O)OCC)[C@]2(C)C1=O`?
D3 antag: inactive; D3 ag: inactive; HEK293 tox: inactive; ClpP mod: inactive; GLP-1R inv ag: inactive; GLP1R ag: inactive

How did CC1CCN(S(=O)(=O)c2ccc3c(c2)c(=O)c(C(=O)NCCc2ccccc2)cn3C)CC1 do in these assays?
D3 ag: inactive; HEK293 tox: inactive; ClpP mod: inactive; GLP-1R inv ag: inactive

How did Cc1nn(C)cc1C(C)NC(=O)c1cc(COc2cccc3cnccc23)on1 (configuration not stated) do in these assays?
D3 antag: inactive; D3 ag: inactive; HEK293 tox: inactive; ClpP mod: 16µM; GLP-1R inv ag: inactive; GLP1R ag: inactive

Results for CCOc1ccc2[nH]c(=O)c(CN(CCO)C(=O)c3ccc(OC)c(OC)c3)cc2c1 ?
D3 antag: inactive; D3 ag: inactive; HEK293 tox: inactive; ClpP mod: 28µM; GLP-1R inv ag: inactive; GLP1R ag: inactive

How did CC(C)Cn1cc(NC(=O)N2CCN(c3ccccc3F)CC2)c2ccccc2c1=O do in these assays?
D3 ag: inactive; HEK293 tox: inactive; ClpP mod: inactive; GLP-1R inv ag: inactive; GLP1R ag: inactive

What do the screens show for `Cc1c(Cl)cccc1Nc1nc(N)nc(CN2CCc3ccccc3C2)n1`?
D3 antag: -64; D3 ag: inactive; HEK293 tox: inactive; ClpP mod: inactive; GLP-1R inv ag: inconclusive; GLP1R ag: inactive

What do the screens show for `CC1(C(=O)Nc2ccc3c(c2)OCCO3)CCN1C(=O)CC1CCCC1` (configuration not stated)?
D3 antag: inactive; D3 ag: inactive; HEK293 tox: inactive; ClpP mod: inactive; GLP-1R inv ag: inactive; GLP1R ag: inactive

What do the screens show for `CCN(Cc1ccccc1)S(=O)(=O)c1cc(C(=O)NCC2CCCCC2)ccc1OC`?
D3 antag: inactive; D3 ag: inactive; HEK293 tox: inactive; ClpP mod: inactive; GLP-1R inv ag: inconclusive; GLP1R ag: inactive

What do the screens show for `CCN(CC)CCn1c(=N)n(CC(=O)c2ccc(Br)s2)c2ccccc21`?
D3 antag: -73; D3 ag: inactive; HEK293 tox: inconclusive; GLP-1R inv ag: 2.8µM; GLP1R ag: inactive

How did COc1cc(SC)ccc1C(=O)OCC(=O)NC1CCCC1 do in these assays?
D3 antag: inactive; D3 ag: inactive; HEK293 tox: inactive; GLP-1R inv ag: inactive; GLP1R ag: inactive

How did CCc1ccc(CNCc2cccs2)cc1 do in these assays?
D3 antag: inactive; D3 ag: inactive; HEK293 tox: inactive; GLP-1R inv ag: inconclusive; GLP1R ag: inactive

Results for COC(=O)c1cc2c(C)nn(-c3ccccc3)c2s1 ?
D3 antag: inactive; D3 ag: inactive; HEK293 tox: inactive; ClpP mod: 31.6µM; GLP-1R inv ag: inactive; GLP1R ag: inactive

How did CCOC(=O)Cn1c(=O)n(CC2CCCO2)c2nc(-c3cccc(C)c3)nc(C(N)=O)c21 (configuration not stated) do in these assays?
D3 ag: inactive; HEK293 tox: inactive; ClpP mod: inactive; GLP-1R inv ag: inactive; GLP1R ag: inactive

Results for COC(=O)C1C(=O)c2c([nH]c(C(=O)OCCOC(C)C)c2C)CC1C (configuration not stated) ?
D3 antag: inactive; D3 ag: inactive; HEK293 tox: inactive; ClpP mod: 31.6µM; GLP-1R inv ag: inactive; GLP1R ag: inactive

What do the screens show for `Cc1cccc(C(=O)N2c3ncnn3C3(CCCCC3)[C@@H]3CCCC[C@@H]32)c1`?
D3 ag: inactive; HEK293 tox: inactive; ClpP mod: inactive; GLP-1R inv ag: inconclusive
